PubChem BioAssay AID1159580 (chemical genetic matrix, 2015)
Screen size: about 5,500 compounds; about 2,000 (36%) were called active. Not shown: some 18% with an inconclusive outcome. Cut-off read from the data, not from the text of the source: active = normalized growth mostly below about 0.91 (no sharp cut-off); inconclusive = no clear call, values can overlap the other calls; inactive = mostly above about 0.92. This is one part of the list.

Assay: chemical genetic growth profiling, strain panel (AID 1159580);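 note: tested at 20 µM; growth read once vehicle control cultures reached saturation at 30 °C; 1 = growth at the plate median or of vehicle wells; lower values mean less growth of the strain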
Details: S. cerevisiae deletion strains, growth OD

Measured: normalized growth

COc1ccc(C2=C(C(C)=O)C(C)=NC(=S)C2C#N)cc1 (stereo not given)
inactive: locus YAL013W, strain DEP1, hits give low values 1.01 | locus YBR229C, strain ROT2, hits give low values 1.02 | locus YCL061C, strain MRC1, hits give low values 1.01 | locus YDL101C, strain DUN1, hits give low values 1.05 | locus YDR150W, strain NUM1, hits give low values 0.933 | locus YEL061C, strain CIN8, hits give low values 1.04 | locus YGR078C, strain PAC10, hits give low values 0.993 | locus YHR030C, strain SLT2, hits give low values 0.947 | locus YHR087W, strain rtc3, hits give low values 1.04 | locus YJL187C, strain SWE1, hits give low values 1 | locus YJR043C, strain POL32, hits give low values 1.04 | locus YJR075W, strain HOC1, hits give low values 1.01 | locus YKL190W, strain CNB1, hits give low values 0.987 | locus YLR039C, strain RIC1, hits give low values 0.977 | locus YLR058C, strain SHM2 (second series), hits give low values 0.994 | locus YLR085C, strain ARP6, hits give low values 0.89 | locus YLR262C, strain YPT6, hits give low values 0.972 | locus YML094W, strain GIM5, hits give low values 1.12 | locus YMR219W, strain ESC1, hits give low values 0.998 | locus YMR263W, strain SAP30, hits give low values 0.905 | locus YMR307W, strain GAS1, hits give low values 0.702 | locus YNL128W, strain TEP1, hits give low values 0.983 | locus YNL153C, strain GIM3, hits give low values 1.03 | locus YNL298W, strain CLA4 (second series), hits give low values 0.89 | locus YNL322C, strain KRE1, hits give low values 1 | locus YNR030W, strain Alg12, hits give low values 0.987 | locus YOL006C, strain TOP1, hits give low values 0.754 | locus YPL055C, strain LGE1, hits give low values 0.97 | locus YPL241C, strain CIN2, hits give low values 0.943
active: locus YPR135W, strain CTF4, hits give low values 0.356
